This is a sample that favours compounds with a hit; in the whole collection about 11% have one here.
ALDH1A1 block: qHTS Assay for Inhibitors of Aldehyde Dehydrogenase 1 (ALDH1A1); Potency, µM (top dose mostly 75.3 µM), inactives show top-dose activity, negative = inhibition, most hits filed as inhibitors; Purified ALDH1A1, NADH fluorescence, propionaldehyde substrate; Aldehyde dehydrogenase 1A1 (Homo sapiens), P00352; AID 1030, 2008; 7.3% of 220,000 active;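 also: potency is read from the fitted curve at half-maximal effect; plate controls were no enzyme wells and a reference inhibitor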
PNC inhibitor: High Content Assay for Compounds that inhibit the Assembly of the Perinucleolar Compartment | 3.1% of 140,000 active | activity change (PNC), negative = inhibition, % at 10 µM | PC3M PTB-GFP, PNC prevalence imaging, 16 h; active compounds read low;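 active = readout at or below -70, meaning at least 70% loss of cells showing the perinucleolar compartment, a nuclear body marking cancer cells; inconclusive = readout between -30 and a set limit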;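 also: plate controls were DMSO wells for no effect and camptothecin positive control wells for full effect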
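Compounds are pinned in duplicate onto adhered PC3M cells stably expressing GFP-tagged PTB and incubated 16 h at 37 C. Cells are then fixed, nuclei stained with Hoechst, and PNC-positive cells counted.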
HPGD block: qHTS Assay for Inhibitors of HPGD (15-Hydroxyprostaglandin Dehydrogenase). 15-hydroxyprostaglandin dehydrogenase [NAD(+)] (Homo sapiens), P15428. purified HPGD, NADH fluorescence kinetic, PGE2 substrate. Potency, µM, inactives show at the highest dose activity change, negative = inhibition, most hits filed as inhibitors. 4.3% of 150,000 active; also: potency is read from the fitted curve at half-maximal effect
Target sequence (P15428 whole entry, looked up): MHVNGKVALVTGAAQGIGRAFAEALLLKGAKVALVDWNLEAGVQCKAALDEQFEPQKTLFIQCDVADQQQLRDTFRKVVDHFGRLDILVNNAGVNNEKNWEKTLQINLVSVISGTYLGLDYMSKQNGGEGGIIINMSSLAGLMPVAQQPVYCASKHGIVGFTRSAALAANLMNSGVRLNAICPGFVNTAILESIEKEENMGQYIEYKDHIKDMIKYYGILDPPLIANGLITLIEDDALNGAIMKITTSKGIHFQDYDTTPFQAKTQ
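NADH formation kinetics: reaction with 30 uM PGE2 and 1 mM NAD+ (final), 20 nM enzyme, Tris-HCl pH 8 with Tween 20, after 15 min compound preincubation at room temperature. Fluorescence change, last versus first of five reads.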
Starred values were filed as active, the others as inactive; ? = inconclusive; . = no result shown; [ ] = dose if it differs, or a comment. Unless noted, calls follow the shape of the dose curve; as a rule, active = well fitted inhibition curve with a large enough effect (not every such curve was filed as active); inconclusive = small, poorly fitted or top-dose-only effect, or another doubt; inactive = no such curve, though single readings can be large or run the other way. Unless noted, % is scaled to controls: 0 for no effect and ±100 for the full control effect.

SMILES | ALDH1A1 block | PNC inhibitor | HPGD block
CC(C)N(C(=O)CSc1nnc(CNc2ccc(F)cc2)o1)C(C)C | 0.9% | -100.0* | -10.6%
Cc1cc(C(=O)OCC(=O)N2c3ccccc3CC2C)c(C)o1 (configuration not stated) | ? | ? | 0.3%
Cc1cc(/C=C2/SC(=O)NC2=O)c(C)n1-c1ccc(N2CCOCC2)cc1 | -8.3% | ? | 8.91µM*
C=CCn1c(O)c(N=NC(=O)CNC(=O)/C=C/c2ccco2)c2ccccc21 | 10µM* | -1.1 | -16.7%
COc1ccc(C(=O)NC(=S)NNC(=O)c2cnccn2)cc1OC | 28.2µM* | ? | -19.3%
COC(=O)C(N)Cc1ccc(O)cc1 (configuration not stated) | 9.4% | 0.8 | 6.8%
C[C@@H](C(=O)O)[C@H]1C[C@]1(C)[C@H](NC(=O)OCc1ccccc1)c1ccccc1 | 7.08µM* | 15.6 | -6.0%
C/C=C/c1ccc(OCCCNC(C)CC)c(OC)c1 (configuration not stated) | 15.8µM* | 55.3 | -8.9%
O=C(NCc1cccnc1)/C(=C/c1ccc(-c2cccc(Cl)c2)o1)S(=O)(=O)c1ccccc1 | 12.6µM* | 18.5 | -20.1%
COc1ccc(OC)c(N=C2C(=O)Nc3ccccc32)c1 | -12.1% | 72.8 | -8.9%
Cc1onc(-c2c(Cl)cccc2Cl)c1C(=O)c1c[nH]c(C(=O)NCCCN2CCOCC2)c1 | ? | 1.5 | -9.1%
COC(=O)c1ccc(CSc2nnc(-c3ccccc3)n2C)o1 | -10.4% | . | .
Fc1ccc(/C=N/N2CCOCC2)c(F)c1 | 1.7% | . | .
O=C(c1ccncc1)N1CCC2(CC1)CN(Cc1cc(C(F)(F)F)cc(C(F)(F)F)c1)C2 | -12.0% | . | -6.7%
CNC(=O)CSc1cn(CC(=O)N(C(C)C)C(C)C)c2ccccc12 | -7.2% | . | .
Cc1cc(C)c(NC(=O)CN2CCC(NC(=O)NC3CCCCC3)CC2)c(C)c1 | 5.1% | . | .
Cc1ccc(Nc2nnc(SCC(=O)NCCN3C(=O)CSC3=O)s2)cc1 | ? | -17.4 | -10.6%
CCCN(CCC)C(=O)c1ccc2c(c1)OCO2 | 3.9% | 23.8 | 25.1µM*
COC(=O)/C(=C1\OC(=O)C(c2ccccc2)C1=O)c1ccccc1 (configuration not stated) | -6.4% | . | -12.6%
CCOc1ccc(N(CC(=O)NCC2CCCO2)C(=O)CCC(=O)Nc2nccs2)cc1 (configuration not stated) | 0.9% | . | .
COC(=O)CN1C(=O)C(O)(CC(=O)c2ccccc2)c2ccccc21 (configuration not stated) | 4.47µM* | ? | -4.6%
c1ccc(-c2ccc(C3=Nn4c(Cn5nnc6ccccc65)nnc4SC3)cc2)cc1 | 28.2µM* | -5.8 | 17.8µM*
C=C(C)CNC(=S)N/N=C1\CCCCc2ccccc21 | ? | 8.7 | .
Cc1cc(C)cc(NC(=O)CN2CCN(c3ncccn3)CC2)c1 | ? | -9.4 | -13.5%
COC(=O)c1ccc(C(=O)OC)c(NC(=O)CN(C)Cc2ccccc2)c1 | 0.3% | -14.2 | -11.3%
SMILES | ALDH1A1 block | PNC inhibitor | HPGD block
CC(NC(=O)COc1ccc(Br)cc1)C(=O)O (configuration not stated) | 10µM* | 29.2 | -14.8%
C=CCOc1ccc(C=Nc2ccc(Cl)cc2)c(O)c1 | -6.1% | 37.4 | ?
C/C(=N\Nc1cccc(Cl)c1)c1ccncc1 | -16.3% | . | .
CC(C)C[C@@H](C=O)NC(=O)[C@H](CC(C)C)NC(=O)[C@H](CC(C)C)NC(=O)OCc1ccccc1 | 14.1µM* | . | .
COC(=O)NC(c1cccc(C)c1)[C@@]1(C(=O)OC)CCCC1=O (some centres not stated) | 12.3%[13.5 µM] | . | .
NC(=S)N/N=C/c1cn(-c2ccccc2)nc1-c1cccnc1 | 2.3% | . | .
O=C1NC(c2ccccc2)Nc2c1sc(=S)n2-c1ccccc1 (configuration not stated) | 31.6µM* | . | .
CC(C)(C)C(=O)CSc1nnc(-c2cccs2)n1CC1CCCO1 (configuration not stated) | -5.1% | -20.3 | -8.8%
CC1(C)CC(C)(O)N(Cc2ccccc2)C(=S)N1 (configuration not stated) | 6.4% | -28.6 | -1.0%
CC1=CCC2([N+](=O)[O-])CN(CC(=O)O)CC1([N+](=O)[O-])C2 (configuration not stated) | -69.2% | 27.3 | -15.8%
CCOc1cccc(N2C(=O)CC(N3CCC(C(N)=O)(N4CCCCC4)CC3)C2=O)c1 (configuration not stated) | 25.1µM* | -14.9 | -12.8%
O=C(Cc1c(F)cccc1Cl)N(Cc1ccccc1)c1ccccn1 | 5.6% | . | .
Cc1ccccc1OCCSc1nnc(-c2cccnc2)n1N | -9.2% | ? | -11.9%
COc1ccc(C(=O)NC(=S)Nc2cc(C)ccn2)cc1[N+](=O)[O-] | 0.316µM* | ? | -9.3%
Cc1cc(Br)ccc1-n1[nH]c(C)c(C=Nc2cccc3nsnc23)c1=O | -6.0% | . | .
Nc1ccc2nc(SCC(=O)N3CCOCC3)sc2c1 | 2.9% | . | .
COc1ccccc1CCc1nnc(CCC(=O)NC(C)Cc2cccnc2)o1 (configuration not stated) | -1.6% | . | .
CC1(C)OC2C(CO)OC(n3cnc4c(=O)[nH]c(N)nc43)C2O1 (configuration not stated) | 7.1% | . | -18.9%
c1nc(N2CCNCC2)c2cc(-c3ccc4c(c3)OCO4)ccc2n1 | -9.7% | . | -20.1%
c1ccc2c(c1)nnn2Cc1nnc2sc(-c3ccc4c(c3)OCCO4)nn12 | ? | 19.5 | ?
COc1ccc(COC2OC[C@]3(C)[C@H]4C5=C(CN3C(=O)OC(C)(C)C)[C@H](C)C(CO)C(CO)C5CC[C@@H]24)cc1 (some centres not stated) | -7.4% | . | -6.6%
COc1ccccc1OCc1nnc(SCC(=O)Nc2ccc(C)cc2)n1C | -8.3% | -3.1 | -6.6%
CN(Cc1cccs1)CC(O)COCc1ccco1 (configuration not stated) | -7.4% | -3.7 | 2.7%
CCC(=O)O[C@@]1(C(=O)CCl)[C@@H](C)C[C@@H]2[C@H]3CCC4=CC(=O)C=C[C@@]4(C)[C@]3(F)[C@@H](O)C[C@@]21C | 10.9%[20.9 µM] | . | -1.9%
NC(=[SH+])N=N/C=C1/C=CC=CN1.O=S(=O)(O)O.[Fe] | ? | . | -10.6%
SMILES | ALDH1A1 block | PNC inhibitor | HPGD block
COc1ccc(N(CC2CO2)S(=O)(=O)c2ccccc2)cc1 (configuration not stated) | 6.8% | . | .
N#C/C(=C\c1ccc(Cl)cc1)c1nc2ncccc2[nH]1 | -1.0% | -18.1 | -22.6%
COc1ccc(C(=O)CC(Nc2ccc([N+](=O)[O-])cc2)c2ccc(OC)cc2)cc1 (configuration not stated) | ? | 19.4 | -12.3%
Cc1ccc(N2/C(=N/c3nc(C)cc(C)n3)NC(=O)CC2C(=O)O)cc1 (configuration not stated) | -12.0% | 65.6 | -17.3%
Cc1ccc(/C=C2\SC(=S)N(/N=C/c3cc([N+](=O)[O-])ccc3O)C2=O)o1 | 7.08µM* | . | .
CN1CCN(c2ncnc3ccc(-c4cccc(C#N)c4)cc23)CC1 | 10µM* | . | .
CCCCc1cc(=O)oc2cc(C)c(CN3CCCC3)c(O)c12 | 22.4µM* | 3.7 | -16.9%
COc1cccc(-c2nc(NCc3cnc(C)cn3)c3ccccc3n2)c1 | 6.0% | . | -10.5%
S=c1[nH]nc(-c2ccccn2)n1/N=C/c1ccc(Cl)c(Cl)c1 | -3.9% | . | .
Cc1ccc(NC(=S)NNC(=S)NC2CCCCC2)cc1 | 3.16µM* | . | .
COc1ccc(NS(=O)(=O)c2ccc(S(=O)(=O)N3CCCC3)cc2)cc1Cl | 12.6µM* | -5.8 | -8.2%
CC(C)(C)n1cnc2cc(NS(=O)(=O)c3ccccc3)ccc21 | -0.9% | ? | ?
CCOC(=O)c1c(NC(=O)CSC(=S)N(C)C)sc(C)c1C | 25.1µM* | -15.5 | -18.4%
C=CCSc1nnc(-c2ccccc2N=Cc2c(C)[nH]n(-c3ccccc3)c2=O)c(=O)[nH]1 | ? | ? | -21.0%
COc1ccc(NC(=O)CNS(=O)(=O)c2cccc3nonc23)c(OC)c1 | 12.6µM* | ? | ?
CCOC(=O)Cn1nnnc1C(C(C)C)N(Cc1cc2c(C)cc(C)cc2[nH]c1=O)C1CCCC1 (configuration not stated) | 3.55µM* | 151.1 | -23.8%
